# In the library only some 10% were active in any assay of this set; here they are far more common.
# IMPase inh: cell-permeable inhibitors of inositol monophosphatase (IMPase) | P97697 | AID 901 | inhibition (IP1 accumulation), % at 46.1 µM | CHO-M1 cells, IP1 accumulation, HTRF TR-FRET ratio | 120,000 tested, under 10 active; active = well fitted curve in the direction sought with a large enough effect in the signal ratio, not every such curve was filed as active; inconclusive = small, poorly fitted or top-dose-only effect, or a change in a side signal; inactive = no such curve, though single readings can be large or run the other way; the % refers to the signal ratio;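 note: cells stimulated with carbachol in lithium chloride buffer; plate controls were DMSO basal wells for no effect and reference inhibitor wells for full effect; higher means more IMPase inhibition seen as more IP1 and lower FRET ratio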
# Target sequence (P97697 whole entry, looked up): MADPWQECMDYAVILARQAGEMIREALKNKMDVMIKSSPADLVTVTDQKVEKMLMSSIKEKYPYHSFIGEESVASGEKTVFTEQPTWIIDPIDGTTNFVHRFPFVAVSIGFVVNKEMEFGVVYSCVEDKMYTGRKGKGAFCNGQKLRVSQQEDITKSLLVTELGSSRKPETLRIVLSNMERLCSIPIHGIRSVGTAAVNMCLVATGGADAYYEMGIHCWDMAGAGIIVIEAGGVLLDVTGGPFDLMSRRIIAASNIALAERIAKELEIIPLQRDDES
#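 Carbachol-driven Gq signalling in CHO-M1 cells (2000/well) generates IP1. Compounds that block IMPase raise IP1 and so reduce the FRET signal from Eu-anti-IP1 and d2-IP1 after a 10 min room-temperature lysis.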
# ALDH1A1 block: blocks purified human ALDH1A1 activity; Purified ALDH1A1, NADH fluorescence, propionaldehyde substrate; Potency, µM (series often up to 75.3 µM), for the others: at the top dose activity, negative = inhibition, hits mostly inhibitors; 220,000 compounds, 7.3% hits; AID 1030;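 note: potency is the fitted concentration of half-maximal effect; plate controls were no enzyme wells and a reference inhibitor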
# Target sequence (P00352 whole entry, looked up): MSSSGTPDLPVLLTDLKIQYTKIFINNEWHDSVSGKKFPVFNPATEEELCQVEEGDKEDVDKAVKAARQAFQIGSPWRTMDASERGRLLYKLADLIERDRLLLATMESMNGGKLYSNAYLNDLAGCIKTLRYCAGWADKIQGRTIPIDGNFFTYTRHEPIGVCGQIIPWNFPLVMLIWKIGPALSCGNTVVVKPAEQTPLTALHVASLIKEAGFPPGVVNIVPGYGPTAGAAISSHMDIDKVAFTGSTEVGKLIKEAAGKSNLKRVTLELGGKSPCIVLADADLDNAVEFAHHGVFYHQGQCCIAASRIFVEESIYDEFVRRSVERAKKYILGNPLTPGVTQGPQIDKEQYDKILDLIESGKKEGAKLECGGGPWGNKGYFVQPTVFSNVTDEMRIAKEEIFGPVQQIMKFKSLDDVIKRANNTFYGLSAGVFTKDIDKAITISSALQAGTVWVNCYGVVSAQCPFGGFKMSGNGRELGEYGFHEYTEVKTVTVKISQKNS
# KinaseGlo FLuc: blocks Kinase-Glo luciferase, a counter-screen artifact; Q27757; Kinase-Glo luciferase, ATP luminescence, 8 min; Potency, µM (titrated, usually from 38.3 µM), inactives show at the top dose activity change, negative = inhibition, actives largely listed as inhibitors; 200,000 compounds, 0.28% hits; active = well fitted inhibition curve with a large enough effect; inconclusive = small, poorly fitted or top-dose-only effect; note: potency is the fitted concentration of half-maximal effect; nearly all actives have a fitted effect of over 60% in size
#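 Substrate mix (final 50 mM imidazole pH 7.2, 50 mM KCl, 7 mM MgCl2, 10 uM ATP, 0.01% Tween 20, 0.05% BSA) plus pin-tool compound, then Kinase-Glo detection mix; 8 min ambient, luminescence read.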
# HPGD inh: inhibitors of human 15-hydroxyprostaglandin dehydrogenase (HPGD); purified HPGD, NADH fluorescence kinetic, PGE2 substrate; Potency, µM, for the others: top-dose activity change, negative = inhibition, actives largely listed as inhibitors; P15428; 150,000 compounds, 4.3% hits; note: potency is the fitted concentration of half-maximal effect
#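 20 nM HPGD preincubated 15 min at room temperature with compound in 50 mM Tris-HCl pH 8, 0.01% Tween 20. Started with 1 mM NAD+ and 30 uM prostaglandin E2; NADH fluorescence (360/450 nm) read 5 times over 30-s intervals, last minus first.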
# Lamin A splicing: LMNA splicing modulation | Potency, µM (top dose mostly 46.1 µM), for inactives: top-dose ratio change, negative = inhibition, actives largely listed as inhibitors | 200,000 compounds, 0.01% hits | HeLa LMNA splicing GFP/RFP minigene ratio, 48 h | AID 1487; active = well fitted inhibition curve with a large enough effect in the signal ratio, with a control signal flat, not every such curve was filed as active; inconclusive = small, poorly fitted or top-dose-only effect, or effect the other way, or a change in a side signal; the % refers to the signal ratio; note: potency is the fitted concentration of half-maximal effect
#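 Read-out is the ratio of GFP to DsRed2 object intensity, acquired by 488 nm laser-scanning cytometry on HeLa lamin A-EGFP minigene reporter cells. Compound incubation 48 hrs at 37 °C in Opti-MEM with 2% FBS; DMSO 0.5% final.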
# PNC assembly inh: inhibitors of perinucleolar compartment assembly | PC3M PTB-GFP, PNC prevalence imaging, 16 h; active compounds read low | activity change (PNC), negative = inhibition, % at 10 µM | 140,000 compounds, 3.1% hits | AID 2417;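 active = readout at or below -70, meaning at least 70% loss of cells showing the perinucleolar compartment, a nuclear body marking cancer cells; inconclusive = readout between -30 and a set limit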;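 note: plate controls were DMSO wells for no effect and camptothecin positive control wells for full effect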
#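 Read-out is percentage of cells bearing a perinucleolar compartment, from automated 20x imaging of fixed, Hoechst-stained PC3M PTB-GFP cells. Cells were seeded 4 h, then exposed 16 h to compound (23 nl of library stock) in duplicate plates.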
# The depositor's hits bear a star; ? = inconclusive; / = no result given; [ ] = another dose, or the depositor's remark. Unless noted, calls come from the whole dose curve; as a rule, active = well fitted inhibition curve with a large enough effect (not every such curve was filed as active); inconclusive = small, poorly fitted or top-dose-only effect, or another doubt; inactive = no such curve, though single readings can be large or run the other way. Unless noted, % is set by controls: 0 for no effect and ±100 for the full control effect.
SMILES,IMPase inh,ALDH1A1 block,KinaseGlo FLuc,HPGD inh,Lamin A splicing,PNC assembly inh
O=C(NCCc1ccccc1)C1CCN(S(=O)(=O)c2ccc(-n3cnnn3)cc2)CC1,-1,14µM*,0%,-6%,8%,38
CCCCOC(=O)n1c(=S)oc2cc(Cl)ccc21,-8,?,1%,-22%,7%[0.0737 µM],69
Cc1sc(/N=C/c2c(O)ccc3ccccc23)c(C#N)c1C,-8,2%,17%,-12%,-3%,34
CCc1ccccc1NC(=O)CSc1nnc([C@H](CCSC)NC(=O)OC(C)(C)C)o1,6,22µM*,12%,-18%,-5%,12
COc1ccc2c(c1-c1c3c(cc(Br)c1OC)CCCC3)CCCC2,/,1%,0%,-10%,/,/
Cc1ccc(-c2nc(CCNC(=O)C(=O)Nc3ccc(F)cc3F)cs2)cc1,/,/,/,/,8%[46 µM],/
COc1ccc(NC(=O)c2c(NC(=O)CNCc3ccco3)sc3c2CCC3)cc1,13,?,4%,-17%,?,-9
N/C(=N\O)c1cn([C@@H]2O[C@@H](CO)[C@H](O)[C@@H]2O)c2ncnc(NO)c12,/,-9%[13.5 µM],-6%[7.66 µM],-7%,/,/
CCOc1cccc(C(=O)Nc2ccc(N3CCN(S(C)(=O)=O)CC3)cc2)c1,4,22%,-9%,-8%,16%,-5
CCOC(=O)Nc1cccc(C(=O)O)c1,0,6%,-4%,1%,3%,-104*
COC(Cn1c(-c2cccc(S(=O)(=O)N(C)C)c2)n[nH]c1=S)OC,/,?,2%,/,-21%[46 µM],/
CCOC(=O)c1ccc2c(c1)nc(SCC(=O)N1CCCCC1)n2CC,1,?,7%,5µM*,14%,-11
C=CCc1c(C)nc2c(C)cccc2c1SC(=N)N,/,-5%,/,/,/,/
Cc1[nH]c2ccccc2c1C(=O)C(=O)N1CC=C(c2ccccc2)CC1,16,4%,6%,?,?,?
CNC(=O)[C@@H]1O[C@@H](n2cnc3c(NCc4cccc(I)c4)ncnc32)[C@H](O)[C@@H]1O,1,/,/,/,/,/
CCCCn1c(=O)n(CC(O)c2ccccc2)c(=O)c2c1ncn2C1CCCC1 (stereo not given),-3,10µM*,5%,0%,0%,10
Cc1cc(F)ccc1NCc1ccccc1-c1nnc(-c2ccccc2Cl)o1,1,/,/,/,/,/
CCOc1cccc(C(=O)Nc2cccc(-c3nc4ncccc4o3)c2C)c1,1,18µM*,-2%,?,-7%,?
Cc1cc(-c2nsc(=O)o2)c(S(C)(=O)=O)s1,-6,2.8µM*,6%,4.5µM*,-9%,24
C[C@H]1OC(=O)CC[C@@H]2[C@]1(C)CCC1[C@@]2(C)CC[C@@]2(C)C3CC(C)(C)CC[C@]3(CO)CC[C@]12C (stereo not given in full),/,4%,-2%,-4%,/,/
CCOc1ccc(NC(=O)COc2ccc(C(=O)NCCc3ccccc3)cc2)cc1,-7,-1%,/,/,-11%,-105*
C=CCn1c(COc2ccccc2F)nnc1SCC(=O)NC(=O)NCc1ccco1,1,?,-1%,-7%,-3%,-20
O=C(NCC(c1ccco1)S(=O)(=O)c1cccs1)c1ccccc1F (stereo not given),/,/,/,/,7%[46 µM],/
CC(C)(C)c1ccc(Oc2ccc(NC(=O)CCCC(=O)O)cn2)cc1,/,7%,/,/,/,/
CC(=O)Nc1ccc(SCC(=O)Nc2cc(C)on2)cc1,/,22µM*,2%,/,?,/
SMILES,IMPase inh,ALDH1A1 block,KinaseGlo FLuc,HPGD inh,Lamin A splicing,PNC assembly inh
COc1ccc(CCNc2nc(SCc3ccc(F)cc3)nc3ccccc23)cc1OC,/,/,/,/,-9%[46 µM],/
CSCCC(NS(=O)(=O)c1ccc2c(c1)oc(=O)n2C)C(=O)N1CCN(c2cccc(Cl)c2)CC1 (stereo not given),/,/,/,/,1%[46 µM],/
O=C(NCc1ccc2c(c1)OCO2)C1CCN(S(=O)(=O)c2cccs2)CC1,-3,0.32µM*,-5%,-11%,-2%,7
O=C(Oc1ccc2ccccc2c1Br)N1CCCCCC1,1,-3%,-12%,32µM*,?,?
COc1ccc(C(=O)NC(CC(=O)O)c2cc([N+](=O)[O-])ccc2Cl)c(SC)c1 (stereo not given),/,8.9µM*,12%,/,19%[9.22 µM],/
Cc1ccc(S(=O)(=O)N(CC(=O)NCCSCc2ccco2)c2ccc(F)cc2)cc1,/,28µM*,/,/,/,/
CC[C@H](C)[C@@H](NC(=O)O[C@@H]1Cc2cc(OC)ccc2O[C@H]1c1cccc(OC)c1)C(=O)OC,/,4%,-1%,-2%,/,/
CCOc1ccc(CCNC(=O)c2sc3nc4n(c(=O)c3c2C)CCCC4)cc1,/,/,/,/,6%[46 µM],/
COc1ccccc1CNC(=O)CCS(=O)(=O)c1cccc2nonc12,-5,18µM*,9%,-14%,-7%,-22
CC(=Nc1ccc2c(c1)nc(CO)n2C)C1=C(O)CC(C)(C)CC1=O,-8,?,-4%,3.5µM*,1%,41
Cc1ccc(NC(=O)CC2SC3=NCCN3C2=O)cc1 (stereo not given),4,3.5µM*,-2%,-13%,-2%,7
CCc1nn2c(=O)cc(COC(=O)c3cccc(NC(=O)CCc4ccccc4)c3)nc2s1,/,/,/,/,1%[46 µM],/
COc1ccc(Cl)cc1NC(=O)CSc1ccc(-c2sc(C)nc2C)nn1,/,/,/,/,23%[46 µM],/
CCOC(=O)C(NCc1ccccn1)(NC(=O)c1cccnc1)C(F)(F)F (stereo not given),13,-5%,2%,-6%,-3%,-86*
CCn1c(SCC(=O)N=Nc2c(O)[nH]c3ccccc23)nc2ccccc21,/,6.3µM*,0%,-13%,?,-9
O=C(CSCc1c(Cl)cccc1Cl)Nc1nccs1,9,-7%,-4%,20µM*,18%,-12
CCN(CC)C(=O)c1ccc(S(=O)(=O)NCc2cccnc2)cc1,-5,5%,-4%,?,?,8
COc1ccc(C2CC(=O)C3=C(C2)Nc2ccccc2N(C(=O)C2CC2)C3c2cccnc2)cc1OC (stereo not given),19,14µM*,1%,-21%,-1%,?
COc1cc(/C=N/NC(=S)Nc2cccc(C(=O)O)c2)cc(OC)c1OC,17,14µM*,0%,-23%,?,-27
Cc1ccc2c(c1)c(N=NC(N)=O)c(O)n2C,/,2%,-1%,/,/,/
Cc1nn(C)cc1CNC(=O)/C=C/c1cnn(C)c1,/,9%,-3%,-7%,-8%,-109*
Cc1ccc(C)c(Cn2c(O)c(N=NC(=S)Nc3ccccc3F)c3ccccc32)c1,/,13µM*,0%,/,/,/
COc1ccc(CCNC[C@H](O)c2ccc(O)cc2)cc1OC,8,/,/,/,/,/
O=C(COc1ccccc1)NC(=S)Nc1ccc2c3c(cccc13)CC2,?,?,15%,-7%,1%,-7
Cc1ccc(S(=O)(=O)CC(CN2CCOCC2)N2CCOCC2)cc1 (stereo not given),/,1%,-1%,/,?,/
O=C(COc1ccc(Cl)cc1)N1CCN(c2ncccn2)CC1,2,4%,9%,1%,5%,-11
COC(=O)C(C(=O)OC)[C@@H]1c2ccccc2[C@H]2C(=C[C@@H](C)[C@H]3C(=O)N(c4ccccc4)C(=O)[C@H]32)N1C(=O)OC,/,?,-2%[7.66 µM],-4%,?,/
